Molecules are shown by their SMILES. In all, about 11,000 compounds went through this assay and about 310 (2.8%) were called active. Rule as the data show it: active = activity change below about -85%; inactive = the rest. Shown is part of a subset that was picked to be rich in actives.

The test system of the assay is intestinal alkaline phosphatase [Mus musculus]. The experiment in a line: mouse intestinal phosphatase enzyme activation – biochemical, luminescence, single concentration, confirmation (AID 434970). The settings on record: purified mouse IAP, CDP-Star luminescence, 30 min, at 10 µM; activation factor: measured here: IAP activation factor, stronger effect = higher value; activity change, negative = activation: stronger effect = lower value.
On to `[N-]=[N+]=CC(=O)CCCN1C(=O)c2ccccc2C1=O`, for which the activation factor was 1.09 and the activity change, negative = activation is -9.05% (inactive).
The like results for `OC[C@@H]1[C@@H](c2ccccc2)C(c2cccc(Cl)c2)=NN1c1ccccc1` were, in that order, 2.28 and -128% (active).
The like results for `COc1ccc(CC(=O)N[C@@H]2c3ccccc3CC[C@@H]2OCc2ccccc2)cc1` were, in that order, 1.19 and -18.9% (inactive).
The like results for `S=C(NCc1ccccc1)Nc1ccc(Oc2ccccc2)cc1` were, in that order, 1.49 and -49% (inactive).
Consider `CN1CCN(C(=O)c2ccc3c(c2)OCCO3)CC1`, for which the activation factor was 0.959 and the activity change, negative = activation was 4.15% (inactive).
For `CCn1cc(CN2CCC(C(=O)Nc3cccc(-c4cccc(Cl)c4)c3)CC2)c(C)n1`, in that order: 4.96 and -396% (active).
For `CC[C@]12c3[nH]c4cc(CCC(=O)N(C)C)ccc4c3CCN1C(=O)[C@@H](CC(=O)NCCN1CCOCC1)C[C@@H]2C(=O)N1CCN(C(=O)C2CC2)CC1`, in that order: 1.07 and -6.6% (inactive).
The like results for `C=CCNc1nc(Nc2ccc(OC)cc2)nc(OC)n1` were, in that order, 0.992 and 0.8% (inactive).
For the compound `COc1ccc(Cl)cc1NC(=O)CCc1ccccc1`, the activation factor came out at 0.97 and the activity change, negative = activation is 3% (inactive).
Consider `COc1ccccc1C(CC(=O)Nc1ccc(C)c(C)c1)c1ccc(OC(C)C)cc1` (stereo not drawn), for which the activation factor was 2.06 and the activity change, negative = activation was -106% (active).
For `O=C(CSc1nnc(-c2ccco2)n1Cc1ccco1)NCc1ccccc1`, in that order: 1.11 and -11.1% (inactive).
For `CCCc1c(NC(=O)Nc2ccc(F)cc2)cnn1-c1ccccc1`, in that order: 1.57 and -57.2% (inactive).
The like results for `CCOc1ccc(CCNC(=O)c2cc(-c3ccccc3)c(N3CCOCC3)s2)cc1OCC` were, in that order, 1.74 and -73.9% (inactive).
For `CN(Cc1ccccc1)C(=O)Cn1cccc1C(=O)c1ccccc1`, the activation factor worked out at 1.13 and the activity change, negative = activation is -13.4% (inactive).
For `CCN(CC)C(=O)CSc1nc(-c2cccs2)cc(-c2cccs2)c1C#N`, in that order: 0.778 and 22.2% (inactive).
For `FC(F)(F)c1cccc(NC(=S)NCc2ccc(Cl)cc2)c1`, in that order: 1.18 and -18.2% (inactive).
For `O=C(CCN1CCN(C/C=C/c2ccccc2)CC1)Nc1ccccc1`, in that order: 1.08 and -8% (inactive).
In the case of `CCOC(=O)C1=C(C)N(C[C@@H]2CC[C@@H](Cc3ccc(-c4ccccc4)cc3)O2)C(=O)NC1c1ccc(C(F)(F)F)cc1` (stereo partly drawn), the activation factor turned out to be 0.924 and the activity change, negative = activation was 7.6% (inactive).
Turning to `COC(=O)c1ccccc1NC(=O)Nc1ccc2c(c1)OCO2`, the activation factor was 1.08 and the activity change, negative = activation is -8% (inactive).
As for `C[C@H](CO)N1C[C@H](C)[C@@H](CN(C)C(=O)Nc2ccc3c(c2)OCO3)Oc2ccc(NC(=O)Nc3ccc4c(c3)OCO4)cc2C1=O`, the activation factor came out at 1.75 and the activity change, negative = activation was -74.9% (inactive).
With `Cc1ccc(S(=O)(=O)N(C)C[C@@H]2Oc3ccc(NC(=O)Nc4cccc5ccccc45)cc3C(=O)N([C@H](C)CO)C[C@H]2C)cc1`, the activation factor was 2.13 and the activity change, negative = activation was -113% (active).
`COc1ccc2[nH]c3c(c2c1)CCN1C(=O)C(CC(=O)NC/C=C(\C)CCC=C(C)C)C[C@H](C(=O)N(C(C)C)C(C)C)[C@@]31C` (stereo partly drawn): the activation factor was found to be 2 and the activity change, negative = activation is -100% (active).
Take `COCCn1c(Sc2ccccc2)nc2c1c(=O)[nH]c(=O)n2C`: the activation factor was 1.07 and the activity change, negative = activation is -6.95% (inactive).
For `C/C(=N\OCC(=O)N/N=C/c1ccccc1O)c1cccs1`, in that order: 1.01 and -1.25% (inactive).
The like results for `CCO/C(C)=C1\N=C(c2ccc(Cl)cc2)OC1=O` were, in that order, 1.06 and -5.85% (inactive).
As to `COCCCNC(=O)CCSc1ccc(Cl)cc1`, the activation factor came out at 0.897 and the activity change, negative = activation is 10.3% (inactive).
For `COc1cccc(NC(=O)NCCCSC2CCCCC2)c1`, in that order: 1.68 and -67.6% (inactive).
The like results for `COC(=O)c1ccc(NC(=S)NC2CC3CCC2C3)cc1` (stereo not drawn) were, in that order, 1.56 and -56% (inactive).
For `COC(=O)[C@H](C)N(Cc1ccc(Cl)c(Cl)c1)S(=O)(=O)CCNC1CCCC1`, in that order: 0.943 and 5.7% (inactive).
In the case of `CC(NC(=O)Nc1ccc(Cl)c(Cl)c1)C(c1ccccc1)N1CCOCC1` (stereo not drawn), the activation factor worked out at 3.21 and the activity change, negative = activation was -221% (active).
The like results for `COc1cc(NC(=O)c2ccccc2)cc(OC)c1` were, in that order, 0.99 and 0.95% (inactive).
The like results for `CCOc1ccc(C(=S)N2CCCC2)cc1` were, in that order, 0.949 and 5.1% (inactive).
For `CC(=O)c1ccc2c(c1)N(C)c1ccccc1S2`, in that order: 0.875 and 12.5% (inactive).
In the case of `COc1cc2c(cc1OC)[C@@H](NC(=O)COc1ccccc1)[C@H](OCc1ccccc1)C2`, the activation factor is 1.07 and the activity change, negative = activation was -6.55% (inactive).
The like results for `Cc1ccc(NC(=O)N2CCC(NC(=O)c3ccccc3C)CC2)cc1` were, in that order, 0.993 and 0.7% (inactive).
For `COc1cccc(NC(=O)NC2CCN(Cc3nnnn3Cc3ccc4c(c3)OCO4)CC2)c1`, in that order: 1.58 and -58.1% (inactive).
The like results for `O=C(Nc1ccc(-n2ccc(C(F)(F)F)n2)cc1)Nc1cccc(Cl)c1` were, in that order, 1.92 and -91.7% (active).
Regarding `Cc1ccc(NC(=O)CNc2ccc(OC(C)C)cc2)cc1`, the activation factor came to 0.9 and the activity change, negative = activation is 10% (inactive).
The like results for `COc1ccc(CN2CCC(n3nccc3NC(=O)CCc3ccccc3)CC2)c(C)c1C` were, in that order, 1.6 and -60% (inactive).
